Data on 34 sequences can be found in the supplement of paper PMC10338343.

± gives the standard deviation.

The subject of test [1] is MILI (PIWIL2) piRISC loaded with piRNA #1 (26 nt). Briefly: pre-steady-state target cleavage rate (min^-1); guide: piRNA #1 5'p-UGAGGUAGUAGGUUGUAUAGUAUCCA; higher = faster piRNA-guided slicing of the target. The following applies: auxiliary factor: 500 nM mouse GTSF1. Summed up: (§1)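 Active affinity-purified piRISC (1 nM) loaded with one synthetic guide was mixed with a transcribed, DNA-blocked target RNA library (0.1 nM), with or without 500 nM GTSF1 partner protein, in HEPES–potassium acetate buffer at 33 °C for 0–8 or 0–960 min. Uncleaved targets were sequenced, normalised to depth and to weakly complementary targets, and pooled across three trials, with k3 capped at 0.0001 min^-1. The pre-steady-state cleavage rate was determined with a burst-and-steady-state fit.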

Test [2] deals with EfPiwi piRISC loaded with piRNA #1 (26 nt). The test can be described thus: pre-steady-state target cleavage rate (min^-1); auxiliary factor: 500 nM Ephydatia muelleri Gtsf1; guide: piRNA #1 5'p-UGAGGUAGUAGGUUGUAUAGUAUCCA; MIWI and MILI are mouse PIWI proteins and EfPiwi is from a freshwater sponge; tags in brackets are library labels; higher = faster piRNA-guided slicing of the target. Summed up: as §1

GGAGAGGAUAUAUACAACCUACUACCUCA: the “pre-steady-state target cleavage rate” value in test [1] is 0.165 ± 0.014; in test [2] it was 0.00764 ± 0.0042.

For GGAGUGGAUACUGUACAACCUACUACCUCA, the “pre-steady-state target cleavage rate” value came to 0.178 ± 0.0077 in test [1] and 0.109 ± 0.039 in test [2].

With GGAGAGGUUACUAUACAUCCUACUACCUCA, the “pre-steady-state target cleavage rate” value worked out at 0.191 ± 0.016 in test [1] and 0.00567 ± 0.0029 in test [2].

As for GGAGUGGAUACAAUACAACCUUCUACCUCA, the “pre-steady-state target cleavage rate” value came to 0.0111 ± 0.0024 in test [1] and 0.00456 ± 0.0022 in test [2].

For GGAGAGGAUACUAUACAACCUACUACCUUCA, the “pre-steady-state target cleavage rate” value in test [1] turned out to be 0.178 ± 0.016; in test [2], 0.104 ± 0.039.

Take GGAGUGGAUACUUUACAUCCUACUACCUCA: the “pre-steady-state target cleavage rate” value in test [1] turned out to be 0.253 ± 0.012; in test [2] it was 0.0043 ± 0.0029.

On to GGAGACGAUACUAUACAACCUACUACCACA, for which the “pre-steady-state target cleavage rate” value in test [1] worked out at 0.185 ± 0.018; in test [2], 0.00487 ± 0.0013.

Regarding GGAGAGGAUUCUAUACAACGUACUACCUCA, the entries for the “pre-steady-state target cleavage rate” value in test [1] and in test [2] were 0.028 ± 0.0028 and 0.00249 ± 0.0021, respectively.

Turning to GGAGACCUUACUAUACAACCUACUACCCCA, the “pre-steady-state target cleavage rate” value was 0.142 ± 0.021 in test [1] and 0.00566 ± 0.0032 in test [2].

Regarding GGAGACGAUACUACUACAACCUACUACCUCA, the “pre-steady-state target cleavage rate” value in test [1] amounted to 0.193 ± 0.015; in test [2], 0.0327 ± 0.012.

As to GGAGACCAUACUAUAGAACCUACUACCUCA, the “pre-steady-state target cleavage rate” value in test [1] worked out at 0.116 ± 0.016; in test [2], 0.00367 ± 0.0017.

Regarding GGAGUGGAUUCUAUACAACCUACUACGUCA, the “pre-steady-state target cleavage rate” value stood at 0.0598 ± 0.0076 in test [1] and 0.0027 ± 0.0024 in test [2].

Regarding GGAGUGGAUACUAUACAACCUACUACCUGA, the “pre-steady-state target cleavage rate” value was 0.0915 ± 0.011 in test [1] and 0.0069 ± 0.0028 in test [2].

With GGAGACCUAUCUAUACAACCUACUACCUGA, the “pre-steady-state target cleavage rate” value was 0.074 ± 0.011 in test [1] and 0.00569 ± 0.0033 in test [2].

In the case of GGAGACCUAACUAUACAACCUACUACCUAA, the “pre-steady-state target cleavage rate” value in test [1] is 0.0853 ± 0.015; in test [2] it was 0.0641 ± 0.025.

In the case of GGAGACCUUACUAUUACAACCUACUACCUCA, the “pre-steady-state target cleavage rate” value in test [1] stood at 0.117 ± 0.01; in test [2], 0.00484 ± 0.0035.

On to GGAGUGGAUACGAUACAACCUACUACCUCA, for which the “pre-steady-state target cleavage rate” value in test [1] came to 0.176 ± 0.011; in test [2], 0.0121 ± 0.0053.

For GGAGUGGAUACUAUAACAACCUACUACCUCA, the “pre-steady-state target cleavage rate” value in test [1] is 0.171 ± 0.0095; in test [2], 0.0556 ± 0.021.

For the sequence GGAGAGGAUACUAUACAACCUAACUACCUCA, the entries for the “pre-steady-state target cleavage rate” value in test [1] and in test [2] were 0.0231 ± 0.0035 and 0.00656 ± 0.0027, respectively.

Turning to GGAGUGGAAUCUAUACAACCUACUACCUCA, the “pre-steady-state target cleavage rate” value is 0.152 ± 0.0088 in test [1] and 0.00913 ± 0.0055 in test [2].

Regarding GGAGACCAUACUAUACAACCUCACUACCUCA, the figures for the “pre-steady-state target cleavage rate” value in test [1] and in test [2] were 0.00609 ± 0.0028 and 0.0127 ± 0.0078, respectively.

GGAGACCUUACCAUACAACCUACUACCUCA: the “pre-steady-state target cleavage rate” value in test [1] stood at 0.134 ± 0.02; in test [2] it was 0.0112 ± 0.0056.

In the case of GGAGAGGAAACUAUACAACCUACUACGUCA, the figures for the “pre-steady-state target cleavage rate” value in test [1] and in test [2] were 0.034 ± 0.011 and 0.00364 ± 0.0025, respectively.

As for GGAGAGGAUACGUAUACAACCUACUACCUCA, the “pre-steady-state target cleavage rate” value worked out at 0.0772 ± 0.011 in test [1] and 0.0803 ± 0.032 in test [2].

With GGAGAGGAUACUAUACAACCUAUACCUCA, the “pre-steady-state target cleavage rate” value in test [1] is 0.00606 ± 0.0021; in test [2], 0.00469 ± 0.0024.

With GGAGAGGAUACUUUACAACCUUCUACCUCA, the “pre-steady-state target cleavage rate” value turned out to be 0.00789 ± 0.002 in test [1] and 0.0032 ± 0.0028 in test [2].

Consider GGAGACCAUACUAUACAACCUACUACUCA, for which the “pre-steady-state target cleavage rate” value was 0.204 ± 0.026 in test [1] and 0.00387 ± 0.0024 in test [2].

Consider GGAGACGAUACUAUACAACCUACUACCCUCA, for which the entries for the “pre-steady-state target cleavage rate” value in test [1] and in test [2] were 0.176 ± 0.021 and 0.00506 ± 0.0015, respectively.

Take GGAGACCAUACUAUACUACCUACUACGUCA: the “pre-steady-state target cleavage rate” value in test [1] is 0.104 ± 0.017; in test [2] it was 0.0039 ± 0.0028.

Turning to GGAGUGGAUACUAUACAACCUACUUACCUCA, the “pre-steady-state target cleavage rate” value in test [1] was found to be 0.133 ± 0.011; in test [2], 0.00852 ± 0.0034.

For the sequence GGAGACGAUACUAUACAACCGACUACCUCA, the “pre-steady-state target cleavage rate” value came out at 0.00402 ± 0.0035 in test [1] and 0.00284 ± 0.002 in test [2].

On to GGAGUGGAUACGUAUACAACCUACUACCUCA, for which the “pre-steady-state target cleavage rate” value in test [1] is 0.111 ± 0.0099; in test [2], 0.082 ± 0.03.

For the sequence GGAGAGGAUAGUAUACAACCUACUACCUCA, the “pre-steady-state target cleavage rate” value in test [1] turned out to be 0.0476 ± 0.01; in test [2], 0.00608 ± 0.0032.

Turning to GGAGAGGAUACUAUACAACCUUCAACCUCA, the “pre-steady-state target cleavage rate” value in test [1] is 0.00483 ± 0.0021; in test [2], 0.00352 ± 0.0022.
